Test results as given in PubChem BioAssay (NCATS).
Where “and” joins values, the source holds several entries; their conditions need not be identical. Equal entries are not always repeated. Results filed as inconclusive are left out. Calls of active or inactive are those of the source. The call rests on the fitted dose curve; in most records, active means well fitted curve in the direction sought with a large enough effect; inconclusive means small, poorly fitted or top-dose-only effect, or another doubt; inactive means no such curve, though single readings can be large; an effect the other way counts as inactive or inconclusive.

Tests used:
KB-3-1 = assay: Cytotoxic Profiling of Annotated Libraries Using Quantitative High-Throughput Screening (AID 1296008); settings: Five cell lines viability, CellTiter-Glo ATP luminescence, 48-72 h; max response: stronger effect = lower value; further: nearly all actives have a fitted effect of over 60% in size
Method in brief: (§1)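 Cells exposed to compounds for 48 or 72 hr at 37 degrees Celsius. Viability read as ATP-coupled luminescence with CellTiter-Glo after 10 min at room temperature.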

NIH3T3 [1] = assay: as above; settings: Five cell lines viability, CellTiter-Glo ATP luminescence, 48-72 h; max response: stronger effect = lower value
Method in brief: as §1

HACAT = assay: qHTS assay to identify novel small-molecules to repurpose for Merkel cell carcinoma treatment (AID 1296009); settings: MCC and control cell lines, CellTiter-Glo viability, 72 h; at 44.8 µM (top of the series) unless noted; further: nearly all actives have a fitted effect of over 60% in size; further: potency means the concentration at half of the fitted maximal effect
Method in brief: (§2)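 CellTiter-Glo luminescence after 72 hr compound exposure at 37 degree celsius gave cell viability. Libraries NPC and MIPE were run as 8- and 11-point dose responses; RLUs normalized to DMSO (negative) and no-cell (cytotoxicity) controls.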

MCC-13 = assay: as above; settings: MCC and control cell lines, CellTiter-Glo viability, 72 h; series mostly up to 46 µM
Method in brief: as §2

MCC-26 = assay: as above; settings: MCC and control cell lines, CellTiter-Glo viability, 72 h; series mostly up to 46 µM
Method in brief: as §2

MKL-1 = assay: as above; settings: MCC and control cell lines, CellTiter-Glo viability, 72 h; series mostly up to 46 µM
Method in brief: as §2

MKL-2 = assay: as above; settings: MCC and control cell lines, CellTiter-Glo viability, 72 h; series mostly up to 46 µM
Method in brief: as §2

UISO = assay: as above; settings: MCC and control cell lines, CellTiter-Glo viability, 72 h; series mostly up to 46 µM
Method in brief: as §2

WaGa = assay: as above; settings: MCC and control cell lines, CellTiter-Glo viability, 72 h; series mostly up to 46 µM
Method in brief: as §2

C33A = assay: Primary qHTS to identify gynecologic anti-cancer compounds using libraries of approved drugs and bioactive compounds (AID 1345084); settings: Gynecologic cancer cell panel viability, ATPlite luminescence, 48 h; series mostly up to 57.5 µM; further: nearly all actives have a fitted effect of over 55% in size
Method in brief: (§3)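 Cytotoxicity screen measuring ATP content by luciferase luminescence. Each compound is applied at five concentrations for 48 h at 37 C with 5% CO2.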

CAOV3 = assay: as above; settings: Gynecologic cancer cell panel viability, ATPlite luminescence, 48 h; series mostly up to 57.5 µM
Method in brief: as §3

CASKI = assay: as above; settings: Gynecologic cancer cell panel viability, ATPlite luminescence, 48 h; series mostly up to 57.5 µM
Method in brief: as §3

Es-2 = assay: as above; settings: Gynecologic cancer cell panel viability, ATPlite luminescence, 48 h; series mostly up to 57.5 µM
Method in brief: as §3

HeLa = assay: as above; settings: Gynecologic cancer cell panel viability, ATPlite luminescence, 48 h; series mostly up to 57.5 µM
Method in brief: as §3

Hek293T [2] = assay: as above; settings: Gynecologic cancer cell panel viability, ATPlite luminescence, 48 h, control line for the selectivity index; series mostly up to 57.5 µM
Method in brief: as §3

JEG-3 = assay: as above; settings: Gynecologic cancer cell panel viability, ATPlite luminescence, 48 h; series mostly up to 57.5 µM
Method in brief: as §3

OV90 = assay: as above; settings: Gynecologic cancer cell panel viability, ATPlite luminescence, 48 h; series mostly up to 57.5 µM
Method in brief: as §3

NIH3T3 [3] = assay: qHTS assay to identify novel small-molecules to repurpose for Merkel cell carcinoma treatment (AID 1296009); settings: MCC and control cell lines, CellTiter-Glo viability, 72 h; at 44.8 µM (top of the series) unless noted; further: nearly all actives have a fitted effect of over 60% in size; further: potency means the concentration at half of the fitted maximal effect
Method in brief: as §2

HEK293T [4] = assay: as above; settings: MCC and control cell lines, CellTiter-Glo viability, 72 h; at 44.8 µM (top of the series) unless noted
Method in brief: as §2
On the % scale 0 is the no-effect control and ±100 the full control effect.

CNC(C)(C)Cc1ccccc1
inactive: max response (KB-3-1) 16.1% | max response (NIH3T3 [1]) 2.82% | outcome (HACAT) | outcome (MCC-13) | Potency (MCC-26) | Potency (MKL-1) | Potency (MKL-2) | Potency (UISO) | Potency (WaGa) | Potency (C33A) | outcome (CAOV3) | outcome (CASKI) | Potency (Es-2) | Potency (HeLa) | outcome (Hek293T [2]) | outcome (JEG-3) | Potency (OV90)

CC1(C)C(C=C(Cl)Cl)C1C(=O)OC(C#N)c1cccc(Oc2ccccc2)c1 (centres undefined)
inactive: max response (KB-3-1) 2.32% | outcome (NIH3T3 [1]) | outcome (HACAT) | outcome (MCC-13) | Potency (MKL-1) | Potency (MKL-2) | outcome (NIH3T3 [3]) | Potency (UISO) | Potency (WaGa) | Potency (C33A) | outcome (CAOV3) | outcome (CASKI) | Potency (Es-2) | Potency (HeLa) | outcome (Hek293T [2]) | outcome (JEG-3) | Potency (OV90)

O=C(Nc1ccc(Br)cc1)c1cc(Br)cc(Br)c1O
inactive: max response (KB-3-1) -24% | max response (NIH3T3 [1]) -23.1% | outcome (HACAT) | outcome (MCC-13) | Potency (MCC-26) | Potency (MKL-1) | Potency (MKL-2) | Potency (UISO) | Potency (C33A) | outcome (CAOV3) | outcome (CASKI) | outcome (Hek293T [2])

CC(C)=CC1C(C(=O)OCN2C(=O)C3=C(CCCC3)C2=O)C1(C)C (centres undefined)
inactive: max response (KB-3-1) 2.15% | max response (NIH3T3 [1]) -1.87% | outcome (HACAT) | outcome (MCC-13) | Potency (MCC-26) | Potency (MKL-1) | Potency (MKL-2) | Potency (UISO) | Potency (WaGa) | Potency (C33A) | outcome (CASKI) | Potency (Es-2) | Potency (HeLa) | outcome (JEG-3) | Potency (OV90)

CN1C(=O)CCS(=O)(=O)C1c1ccc(Cl)cc1 (centres undefined)
inactive: max response (KB-3-1) -6.09% and -6.07% | max response (NIH3T3 [1]) 2.05% and -20.3% | outcome (HACAT) | outcome (HEK293T [4]) | outcome (MCC-13) | Potency (MKL-1) | Potency (MKL-2) | Potency (UISO) | Potency (WaGa) | Potency (C33A) | outcome (CAOV3) | outcome (CASKI) | Potency (Es-2) | Potency (HeLa) | outcome (Hek293T [2]) | outcome (JEG-3) | Potency (OV90)

CCC1(c2ccccc2)C(=O)N(COC)C(=O)N(COC)C1=O
inactive: max response (KB-3-1) -3.81% | outcome (NIH3T3 [1]) | outcome (MCC-13) | Potency (MCC-26) | Potency (MKL-1) | Potency (MKL-2) | outcome (NIH3T3 [3]) | Potency (UISO) | Potency (WaGa) | Potency (C33A) | outcome (CAOV3) | outcome (CASKI) | Potency (Es-2) | Potency (HeLa) | outcome (Hek293T [2]) | outcome (JEG-3) | Potency (OV90)

CCC1(c2ccc(N)cc2)CCC(=O)NC1=O (centres undefined)
inactive: max response (KB-3-1) 5.24% and 0.522% | max response (NIH3T3 [1]) 1.87% and -15.6% | outcome (HEK293T [4]) | outcome (MCC-13) | Potency (MKL-1) | Potency (MKL-2) | Potency (UISO) | Potency (WaGa) | Potency (C33A) | outcome (CAOV3) | outcome (CASKI) | Potency (Es-2) | Potency (HeLa) | outcome (Hek293T [2]) | outcome (JEG-3) | Potency (OV90)

C[C@](O)(CS(=O)(=O)c1ccc(F)cc1)C(=O)Nc1ccc(C#N)c(C(F)(F)F)c1
active: Potency (MKL-2) 23.5 µM | Potency (WaGa) 13.2 µM
inactive: max response (KB-3-1) 5.52% | max response (NIH3T3 [1]) -9.3% | outcome (HACAT) | outcome (MCC-13) | Potency (MKL-1)

O=C(N/N=C/c1ccc([N+](=O)[O-])o1)c1cc([N+](=O)[O-])cc([N+](=O)[O-])c1O
inactive: max response (KB-3-1) 15.7% | max response (NIH3T3 [1]) 1.92% | outcome (HACAT) | outcome (MCC-13) | Potency (MCC-26) | Potency (MKL-1) | Potency (UISO) | Potency (C33A) | outcome (CASKI) | Potency (Es-2) | Potency (HeLa) | outcome (Hek293T [2]) | outcome (JEG-3) | Potency (OV90)

CC(C)(C)NCC(O)c1ccccc1Cl (centres undefined)
inactive: max response (KB-3-1) 2.34% | max response (NIH3T3 [1]) -6.71% | outcome (MCC-13) | Potency (MKL-1) | Potency (MKL-2) | Potency (UISO) | Potency (WaGa) | Potency (C33A) | outcome (CAOV3) | outcome (CASKI) | Potency (Es-2) | Potency (HeLa) | outcome (Hek293T [2]) | outcome (JEG-3)

CCN[C@@H](C)Cc1ccccc1
inactive: max response (KB-3-1) 4.57% | max response (NIH3T3 [1]) -15.7% | outcome (MCC-13) | Potency (MKL-1) | Potency (MKL-2) | Potency (UISO) | Potency (WaGa) | Potency (C33A) | outcome (CASKI) | Potency (Es-2) | Potency (HeLa) | outcome (Hek293T [2]) | outcome (JEG-3) | Potency (OV90)

Clc1cccc(SC2CCNCC2)n1
inactive: max response (KB-3-1) -11.2% | max response (NIH3T3 [1]) 4.41% | outcome (MCC-13) | Potency (MCC-26) | Potency (MKL-1) | Potency (MKL-2) | Potency (UISO) | Potency (WaGa) | Potency (C33A) | outcome (CASKI) | Potency (Es-2) | Potency (HeLa) | outcome (Hek293T [2]) | outcome (JEG-3) | Potency (OV90)

CC(C)c1c(CN(C)C(C)Cc2ccccc2)n(C)n(-c2ccccc2)c1=O (centres undefined)
inactive: max response (KB-3-1) 1.6% | max response (NIH3T3 [1]) 4.46% | outcome (MCC-13) | Potency (MKL-1) | Potency (MKL-2) | Potency (UISO) | Potency (WaGa) | Potency (C33A) | outcome (CAOV3) | outcome (CASKI) | Potency (Es-2) | Potency (HeLa) | outcome (Hek293T [2]) | outcome (JEG-3)
